Reference: PubChem BioAssay (EPA / NIEHS)
Records with an inconclusive call do not appear. Calls of active or inactive are those of the source. Rule for the calls: active = hit-call score of the fitted dose curve at least 0.9, where 1 is the maximum; inconclusive = response in the unintended direction; inactive = score below 0.9.

Read-out: Cytochrome P450 3A4 (Homo sapiens) (UniProt P08684)
Assay: CLD_CYP3A4_24hr: CellzDirect (CLD) Gene Expression Assay for xenobiotic metabolism (CYP3A4) at 24 hours (AID 2283689)
Experimental: CLD_24hr is a cell-based, multiplexed-readout assay that uses hepatocyte, a human liver primary cell, with measurements taken at 24 hours after chemical dosing in a 96-well plate.CLD_CYP3A4_24hr is one of 16 assay component(s) measured or calculated from the CLD_24hr assay. It is designed to make measurements of mRNA induction, a form of inducible reporter, as detected with chemiluminescence signals by Quantitative Nuclease Protection Assay (qNPA) technology.Data from the assay component CLD_CYP3A4_24hr was analyzed at the endpoint, CLD_CYP3A4_24hr, in the positive analysis fitting direction relative to DMSO as the negative control and baseline of activity. Using a type of inducible reporter, gain-of-signal activity can be used to understand changes in the reporter gene as they relate to the gene CYP3A4. Furthermore, this assay endpoint can be referred to as a primary readout. To generalize the intended target to other relatable targets, this assay endpoint is annotated to the cyp intended target family, where subfamily is xenobiotic metabolism.
Human hepatocyte cultures were treated daily for two consecutive days with fresh dosing solutions containing appropriate concentrations of the 320 ToxCast chemicals (chemical identities were blinded to CellzDirect and other ToxCast collaborators), vehicle control (0.2% DMSO), and positive control inducers as summarized in Table 1. Due to the large number of treatment groups and chemicals examined, the ToxCast chemicals were divided into two groups (spanning two independent cultures of hepatocytes from separate donor preparations (Hu778: ToxCast plates 1 and 2; Hu776: ToxCast plates 3 and 4). Each preparation of human hepatocyte cultures was treated with respective vehicle control, medium only control, set of six positive controls/reference chemicals for the five hepatic receptor pathways, and a subset of eight of the ToxCast chemicals (indoxacarb, pyrithiobac-sodium, norflurazon, cyhalofop-butyl, methomyl, thiram, acetochlor, and propiconazole). These replicate data, coupled with internal replicates designed within the blinded ToxCast chemical library, provided additional data to evaluate interindividual differences between hepatocyte preparations and their potential impact on chemical profiles.Cell morphology and integrity were evaluated using phase-contrast microscopy as an indicator of hepatocyte cell health (Tyson & Green, 1987). Cultures for each treatment group (i.e., media, vehicle [0.2% DMSO], positive control inducers [multiple concentrations], and the ToxCast chemicals [multiple concentrations]) were observed and cell morphology was assessed relative to vehicle control cultures at each harvest time point (0, 6, 24, or 48 h). […] Images were evaluated at the conclusion of the study to assess changes in cell integrity and account for the effects of chemical exposure on uncharacteristic changes in concentration-dependent gene expression profiles. The results from these determinations of apparent cytotoxicity were annotated (yes/no) alongside the corresponding qNPA data for reference.At the conclusion of each treatment period, hepatocyte cultures (96-well) were washed with 1 volume of HBSS, lysed by addition of 25 ul ArrayPlate lysis buffer (HTG, Tucson, AZ), and 70 ul/well of Denaturation Oil, denatured by incubation at 95C for 10 min, and frozen at approximately -70C until analysis by nuclease protection assay (qNPA) (Roberts et al., 2007). For qNPA analysis, cell lysates were thawed at 50C for approximately 30 min, qNPA probes were added, and samples were incubated at 95C for 10 min to begin the detection process by denaturing the target RNA, dissociating the duplexes and secondary structure hybridization. At the conclusion of the hybridization period, S1 nuclease reagent was added to each sample to digest all nonprotected nucleotides at 50C for 60-90 min. […]

Sequence of Cytochrome P450 3A4 (Homo sapiens) (P08684 whole entry, looked up): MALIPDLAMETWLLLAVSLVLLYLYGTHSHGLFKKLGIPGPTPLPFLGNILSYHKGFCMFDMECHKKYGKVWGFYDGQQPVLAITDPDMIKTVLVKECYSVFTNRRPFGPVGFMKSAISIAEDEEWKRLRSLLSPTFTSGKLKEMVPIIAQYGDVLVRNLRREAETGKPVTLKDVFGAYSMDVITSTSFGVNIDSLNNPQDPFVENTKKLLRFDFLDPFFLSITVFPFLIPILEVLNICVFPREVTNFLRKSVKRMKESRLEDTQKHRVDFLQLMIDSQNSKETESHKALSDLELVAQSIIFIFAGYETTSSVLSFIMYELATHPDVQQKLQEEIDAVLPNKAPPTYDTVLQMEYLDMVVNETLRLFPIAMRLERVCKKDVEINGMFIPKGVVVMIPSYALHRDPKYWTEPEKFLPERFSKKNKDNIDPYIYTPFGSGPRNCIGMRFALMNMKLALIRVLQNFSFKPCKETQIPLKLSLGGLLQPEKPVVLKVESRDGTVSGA

Row | Structure (SMILES) | outcome | AC50
1 | O=[N+]([O-])/N=C1\NCCN1Cc1ccc(Cl)nc1 | inactive | 
2 | COC(=O)c1ccccc1S(=O)(=O)NC(=O)Nc1nc(C)nc(OC)n1 | inactive | 
3 | COP(=S)(OC)Oc1ccc([N+](=O)[O-])cc1 | inactive | 
4 | CCN(CC)C(=O)SCc1ccc(Cl)cc1 |  | 20 µM (active)
5 | N#Cc1c(Cl)c(Cl)c(Cl)c(C#N)c1Cl | inactive | 
6 | O=C(O)C(F)(F)C(F)(F)C(F)(F)C(F)(F)C(F)(F)C(F)(F)C(F)(F)F |  | 20 µM (active)
7 | CC1(C)C(C=C(Cl)Cl)C1C(=O)OC(C#N)c1ccc(F)c(Oc2ccccc2)c1 (stereo not drawn) | inactive | 
8 | Cc1[nH]c(=O)n(C(C)(C)C)c(=O)c1Cl | inactive | 
9 | CCOC1Oc2ccc(OS(C)(=O)=O)cc2C1(C)C (stereo not drawn) |  | 20 µM (active)
10 | OCCOc1ccccc1 | inactive | 
11 | CCC(C)(C)C(=O)OC1=C(c2ccc(Cl)cc2Cl)C(=O)OC12CCCCC2 |  | 0.0493 µM (active)
12 | CCCN(CCOc1c(Cl)cc(Cl)cc1Cl)C(=O)n1ccnc1 |  | 0.57 µM (active)
13 | CC(C)N(C(=O)COc1nnc(C(F)(F)F)s1)c1ccc(F)cc1 | inactive | 
14 | O=[N+]([O-])c1c(Cl)c(Cl)c(Cl)c(Cl)c1Cl | inactive | 
15 | CNC(=O)Oc1ccccc1OC(C)C |  | 5.41 µM (active)
16 | CNC(=O)/C=C(\C)OP(=O)(OC)OC | inactive | 
17 | CCOc1nc(NC)nc(NC(=O)NS(=O)(=O)c2ccccc2C(=O)OC)n1 | inactive | 
18 | CC(C)(C)C(O)/C(=C\c1ccc(Cl)cc1Cl)n1cncn1 (stereo not drawn) |  | 0.98 µM (active)
19 | O=S(=O)(O)C(F)(F)C(F)(F)C(F)(F)C(F)(F)C(F)(F)C(F)(F)C(F)(F)C(F)(F)F | inactive | 

Row | Structure (SMILES) | outcome | AC50
20 | O=S1OCC2C(CO1)C1(Cl)C(Cl)=C(Cl)C2(Cl)C1(Cl)Cl (stereo not drawn) |  | 20 µM (active)
21 | CNC(=O)Oc1cccc(N=CN(C)C)c1 | inactive | 
22 | COC(=O)c1ccccc1S(=O)(=O)NC(=O)N(C)c1nc(C)nc(OC)n1 | inactive | 
23 | CC1(c2ccc(Oc3ccccc3)cc2)OC(=O)N(Nc2ccccc2)C1=O (stereo not drawn) | inactive | 
24 | CCC(C)(NC(=O)c1cc(Cl)c(C)c(Cl)c1)C(=O)CCl (stereo not drawn) |  | 4.49 µM (active)
25 | CCOCN(C(=O)CCl)c1c(C)cccc1CC |  | 3 µM (active)
26 | CCS(=O)(=O)c1cccnc1S(=O)(=O)NC(=O)Nc1nc(OC)cc(OC)n1 |  | 20 µM (active)
27 | CCC(C)Nc1c([N+](=O)[O-])cc(C(C)(C)C)cc1[N+](=O)[O-] (stereo not drawn) |  | 3.84 µM (active)
28 | Cc1cc(C)nc(NC(=O)NS(=O)(=O)c2ccccc2C(=O)OC2COC2)n1 |  | 20 µM (active)
29 | CC(C)OC(=O)Nc1cccc(Cl)c1 |  | 16 µM (active)
30 | CCCN(CCC)c1c([N+](=O)[O-])cc(C(F)(F)F)cc1[N+](=O)[O-] |  | 5.68 µM (active)
31 | O=C(NC(=O)c1c(F)cccc1F)Nc1ccc(OC(F)(F)C(F)OC(F)(F)F)c(Cl)c1 (stereo not drawn) | inactive | 
32 | CCc1ccc(C(=O)NN(C(=O)c2cc(C)cc(C)c2)C(C)(C)C)cc1 |  | 3.67 µM (active)
33 | COC(=O)c1ccccc1CS(=O)(=O)NC(=O)Nc1nc(OC)cc(OC)n1 | inactive | 
34 | Clc1ccccc1-c1nnc(-c2ccccc2Cl)nn1 |  | 3.97 µM (active)
35 | C[C@H]1[C@H](c2ccc(Cl)cc2)SC(=O)N1C(=O)NC1CCCCC1 |  | 3.56 µM (active)
36 | COP(=S)(OC)Oc1ccc(SC)c(C)c1 | inactive | 
37 | O=C(O)CCCOc1ccc(Cl)cc1Cl | inactive | 
38 | Oc1ccc(Cl)cc1Cc1ccccc1 | inactive | 
